Laboratory results from PubChem BioAssay AID2284421 (EPA ToxCast).
The source made the active and inactive calls. Rule for the calls: active = hit-call score of the fitted dose curve at least 0.9, where 1 is the maximum; inactive = score below 0.9.

The compounds below were run on Brachyury (BRA) Protein Expression, Deisenroth Lab, TBXT (gene 6862) (assay: CCTE_Deisenroth_DEVTOX-GLR_Meso_BRA: CCTE's DevTox GLR-Meso Assay Evaluation of Brachyury (BRA) Protein Expression, Deisenroth Lab).
Method: CCTE_Deisenroth_DEVTOX-GLR_Meso assay is a cell-based, multiplex-readout assay that uses RUES2-GLR, a human pluripotent cell line, with measurements taken at 48 hours after chemical dosing in a 384-well microplateCCTE_Deisenroth_DEVTOX-GLR_Meso_BRA is 1 of 4 assay components calculated from the CCTE_Deisenroth_DEVTOX-GLR_Meso assay and it measures an the percentage of cells in an mesoderm state. Using a type of inducible fluorescent protein reporter, gain-of-signal activity can be used to understand changes in gene expression with fluorescent microscopy. The percentage of BRA+ cells are determined by calculating the number of BRA+ cells divided by the cell count. To generalize the intended target to other relatable targets, this assay component is annotated to the transcription factor intended target family, where the subfamily is T-box protein.Data from the assay component CCTE_Deisenroth_DEVTOX-GLR_Meso_BRA was analyzed as 1 assay endpoint. The endpoint is the percent change in BRA+ cell population relative to the 0.2% DMSO control in the CCTE_Deisenroth_DEVTOX-GLR_Meso assay. Furthermore, this assay endpoint can be referred to as a primary readout, because this assay has produced multiple assay endpoints where this one serves as a measure of mesoderm differentiation.
All assay protocols are aligned to the DevTox GLR-Endo assay workflow. Cells are seeded into 384-well microplates for 24 hours prior to initiating differentiation in defined media for a total duration of 48 hours. A total of two chemical exposures are administered in 24-hour intervals during the 48-hour differentiation period. At the assay termination point, cells are fixed and stained with a fluorescent dye demarcating the nucleus. High-content imaging is used to acquire brightfield and fluorescent channel images across 5 fields per well. Cell identification and mean biomarker fluorescence intensities are calculated with image analysis software to determine the total cell counts for viability assessment and the biomarker expression frequency for each lineage-dependent assay. A typical experimental design tests a 10-point concentration series (1 nM - 200 uM) for 28 compounds in single technical replicate. Assay plate controls include non-differentiated pluripotent cells (baseline control), lineage-specific differentiated cells (differentiation control), and DMSO solvent exposed differentiated cells (solvent control). Experiments typically comprise a minimum of four experimental replicates (n=4).

| Structure (SMILES) | outcome | AC50 |
| --- | --- | --- |
| CC(=O)Nc1ccc(O)cc1 | inactive | – |
| CN(Cc1cnc2nc(N)nc(N)c2n1)c1ccc(C(=O)N[C@@H](CCC(=O)O)C(=O)O)cc1 | inactive | – |
| Nc1cccc2c1C(=O)N(C1CCC(=O)NC1=O)C2=O (stereo unspecified) | inactive | – |
| CC(C)(c1ccc(O)cc1)c1ccc(O)cc1 | inactive | – |
| CS(=O)(=O)OCCCCOS(C)(=O)=O | inactive | – |
| O=C1NC(=O)C(c2ccccc2)(c2ccccc2)N1 | inactive | – |
| O=c1[nH]cc(F)c(=O)[nH]1 | inactive | – |
| Nc1nc2ncc(CNc3ccc(C(=O)N[C@@H](CCC(=O)O)C(=O)O)cc3)nc2c(=O)[nH]1 | inactive | – |
| O=C1NS(=O)(=O)c2ccccc21 | inactive | – |
| CC1=C(/C=C/C(C)=C/C=C/C(C)=C\C(=O)O)C(C)(C)CCC1 | inactive | – |
| CC/C(=C(/CC)c1ccc(O)cc1)c1ccc(O)cc1 | – | 19.8 µM (active) |
| CC1(C)S[C@@H]2[C@H](NC(=O)Cc3ccccc3)C(=O)N2[C@H]1C(=O)O | inactive | – |
| CCCC(CCC)C(=O)O | inactive | – |
| CC1=C(/C=C/C(C)=C/C=C/C(C)=C/C(=O)O)C(C)(C)CCC1 | inactive | – |
| O=C1CCC(N2C(=O)c3ccccc3C2=O)C(=O)N1 (stereo unspecified) | inactive | – |
| CCN(CC)CCNC(=O)c1c(C)[nH]c(/C=C2\C(=O)Nc3ccc(F)cc32)c1C | inactive | – |
